Screening results as filed in PubChem.
A selection: hits, their analogues and other compounds. The true share with any hit is near 4.1%.
DAX1 inh-1: DAX1 (NR0B1) inhibitors, primary screen, cell-based, HEK293, Gal4-DAX1, luciferase luminescence; Nuclear receptor subfamily 0 group B member 1 (Homo sapiens), P51843; HEK293 Gal4-DAX1 luciferase reporter; inhibition, % at 6.75 µM; 0.99% of 340,000 active; AID 504766, 2011;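 active = inhibition above the mean over all tested compounds plus 3 SD, cut at about 4.2% in these data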;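 also: 0% = DAX1-transfected cells with DMSO and 100% = empty-vector control cells with DMSO; inhibition shows as a rise in luminescence from relieved DAX1 repression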
Target sequence (P51843 207-470 limits assumed): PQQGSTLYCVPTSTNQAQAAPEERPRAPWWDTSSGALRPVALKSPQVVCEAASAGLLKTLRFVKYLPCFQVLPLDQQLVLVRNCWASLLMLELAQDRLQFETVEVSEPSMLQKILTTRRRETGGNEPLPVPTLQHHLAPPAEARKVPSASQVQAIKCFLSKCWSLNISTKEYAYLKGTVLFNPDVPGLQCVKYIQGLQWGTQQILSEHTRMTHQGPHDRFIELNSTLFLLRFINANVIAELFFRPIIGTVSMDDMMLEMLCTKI
ssDAF12 agonist: S. stercoralis DAF-12 nuclear receptor activators, primary screen, cell-based, luminescence, HEK293, GRIP1 co-expression, lit1-tk-luc. activation, % at 6.8 µM. 1% of 370,000 active. HEK293 ssDAF-12/GRIP1 lit1-tk-luc reporter; % of 3 µM dafachronic acid response. Nuclear hormone receptor DAF-12 (Strongyloides stercoralis). AID 652126, 2013;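 active = activation above the mean over all tested compounds plus 3 SD, cut at about 0.9% in these data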;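 also: 0% = DMSO-only wells and 100% = 3 µM delta7-dafachronic acid wells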
DAX1 inh-2: DAX1 (NR0B1) inhibitors on StAR promoter, primary screen, cell-based, luminescence, SF-1 (NR5A1), full-length DAX-1; HEK293T StAR-luciferase reporter, SF-1/DAX-1 repression relief; inhibition, % at 6.8 µM; 1.1% of 370,000 active;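 active = inhibition above the mean over all tested compounds plus 3 SD, cut at about 3.6% in these data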;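 also: 0% = DAX-1 cells with DMSO and 100% = cells lacking DAX-1 with DMSO; higher inhibition means more luminescence from relief of DAX-1 repression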
hgDAF12 agonist: H. glycines DAF-12 receptor agonists, primary screen, cell-based, luminescence, HEK293, GAL4 fusion, UAS-luciferase; 1.8% of 370,000 active; activation, % at 6.8 µM; HEK293 GAL4-hgDAF12 UAS-luciferase reporter, agonist luminescence; normalized to butyrate control; AID 687014, 2013;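 active = activation above a cutoff set at the mean of all screened compounds plus 3 SD, cut at about 10% in these data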;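 also: 0% = DMSO wells and 100% = sodium butyrate wells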
hcDAF12 agonist: H. contortus DAF-12 nuclear receptor activators, primary screen, cell-based, luminescence, HEK293, lit1-tk-luc reporter; HEK293 hcDAF-12 lit1-tk-luc reporter; 0% DMSO, 100% Δ7-dafachronic acid; activation, % at 6.8 µM; 1.4% of 370,000 active; AID 652067, 2013;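 active = activation above the mean of all tested compounds plus 3 SD, cut at about 5.5% in these data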;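 also: 100% = response to 3 µM Δ7-dafachronic acid high control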
Active calls of the source: *; x = no result given.

SMILES | DAX1 inh-1 | ssDAF12 agonist | DAX1 inh-2 | hgDAF12 agonist | hcDAF12 agonist
Cc1noc(C)c1COc1ccc(CC(=O)NC2CCCCCC2)cc1 | 4.7* | -1 | -1 | -3 | -1
CCc1nnc(NS(=O)(=O)c2ccc(Nc3ccc4nonc4c3[N+](=O)[O-])cc2)s1 | 0 | 0 | 0 | 0 | 0
CC(C)N(C(N)=NC(=O)OCc1ccccc1)C(C)C | x | -2 | 0 | -1 | 0
COc1ccc(-n2c(SCC(=O)Nc3ccc(S(=O)(=O)Nc4nccs4)cc3)nnc2-c2ccco2)cc1 | x | -1 | 0 | -4 | -2
COC(=O)[C@]12C[C@H](CC(=O)NCc3ccccc3)C(=O)N(Cc3cccc4ccccc34)C1=C[C@H](C(C)C)O[C@@H]2C1CC1 | x | -1 | -1 | 4 | 0
Cc1ccnc(NC(=O)c2cc(-c3ccc(Cl)s3)nc3ccccc23)c1 | 4.7* | 0 | 1 | 2 | 0
Cc1c(C)c2ccc(OCC(=O)Nc3cccnc3)c(C)c2oc1=O | 1 | -1 | 3.7* | 3 | 3
CCOC(=O)C1CCN(C(=O)C(C)Sc2ccc(Cl)cc2)CC1 (centres undefined) | 4.7* | -1 | 0 | 3 | -1
O=C(O/N=C1/CCCc2occc21)c1ccc(Cl)cc1Cl | 6.8* | -1 | 0 | 4 | -2
COC(=O)[C@]12C[C@H](CC(=O)NCc3ccccc3)C(=O)N(Cc3ccco3)C1=C[C@H](COCc1ccccc1)O[C@@H]2C | x | 0 | -1 | 2 | 0
Cc1cccc(OCC(=O)Nc2ccc(C(=O)Nc3ccccc3C(=O)O)cc2)c1 | -1 | 0 | 1 | -5 | 0
CCN(CC)C(=O)c1ccc2c(c1)N(Cc1ccccc1)C(=O)CS2=O (centres undefined) | 4.7* | -1 | 0 | -1 | -2
CCN(CC)c1ccc(NC(=O)c2cccnc2)cc1 | 0 | -1 | 1 | 4 | 1
Cc1ccc(NC(=O)c2cncc(Br)c2)cc1S(=O)(=O)N(C)C | 1 | 1.4* | 3 | 7 | 1
CC(=O)N1CCN(c2ccc(N3CCN(C(C)=O)[C@@H](C)C3)c(C)c2)[C@H](C)C1 | x | -1 | -4 | -4 | -1
O=C(Nc1c(F)c(F)c(F)c(F)c1F)OC[C@@H]1CSCCS(=O)(=O)N1 | x | 0 | 3.6* | 2 | -1
O=C(c1ccccc1)c1ccc2c(c1)OCCOCCOCCO2 | 2 | -1 | 0 | -2 | 0
Cn1cc(CCNC(=O)CCc2nnc(CCCCc3ccccc3)o2)cn1 | -1 | -2 | 0 | 12* | -2
CC(=O)c1cccc(OCc2cc(C(=O)N3C[C@@H](C)O[C@@H](C)C3)no2)c1 | 2 | -1 | 4.2* | 8 | 0
Cn1c(-c2ccc(CN3CCCCC3)o2)nc2ccccc21 | 1 | 1.2* | 3 | 9 | 5.8*
Cc1cc(NC(=O)CCCOc2ccc(Cl)cc2Cl)no1 | 0 | -1 | 0 | 1 | 2
Cc1ccc2[nH]c(SCC(=O)N3CCOCC3)nc2c1C | 3 | 0 | 0 | 9 | 5.7*
O=C(Nc1nc2ccccc2s1)c1ccc2sc([C@H]3C[C@H](O)[C@@H](CO)O3)nc2c1 | x | -1 | 0 | 11* | 0
CCCCCCn1cc(CN2CC(N3CCN(C4CCN(C)CC4)CC3)CS2(=O)=O)nn1 (centres undefined) | x | -1 | 4.4* | -4 | -1
Cn1ncc2c(NCCO)nc(Cl)nc21 | 1 | 1.5* | 0 | -2 | -2
SMILES | DAX1 inh-1 | ssDAF12 agonist | DAX1 inh-2 | hgDAF12 agonist | hcDAF12 agonist
O=C(COc1ccccc1F)NNC(=O)c1cccc(-n2cccc2)c1 | 1 | -1 | 1 | 1 | 6.3*
CC1CCC(NC(=O)C2CCN(c3cnccn3)CC2)CC1 (centres undefined) | 7.1* | -1 | 0 | 0 | -1
O=C(N[C@H](Cc1ccccc1)C(=O)N(CCC1=CCCCC1)CC1CC1)[C@H]1O[C@@H](n2ccc(=O)[nH]c2=O)[C@H](O)[C@@H]1O | x | -1 | 1 | 0 | 2
O=C(NCCCCNC(=O)c1ccccc1Cl)c1ccccc1Cl | 1 | -2 | 0 | -2 | 0
COc1ccc(NC(=S)Nn2cnnc2)cc1OC | 6.4* | -2 | -1 | -3 | 0
Cc1ccc(NC(=O)c2csc(-c3ccccc3)c2C)cc1 | 0 | -1 | 4.3* | 6 | 3
Cc1ccc(SCC(=O)NC2CCS(=O)(=O)C2)cc1C (centres undefined) | 0 | 0 | 1 | 1 | 0
COc1ccccc1NC(=O)NNC(=O)c1ccncc1 | -2 | -1 | 3.8* | 0 | 4
COc1ccccc1CNc1nc2cc(-c3ccsc3)sc2c(=O)n1C | x | -1 | -1 | -1 | 0
CCCc1cc(C(=O)NC2CCCCC2)no1 | 1 | 0 | 2 | 13* | 2
C[C@@H]1CN([C@@H](C)CO)C(=O)CCCn2nncc2CO[C@@H]1CN(C)C(=O)NC1CCCCC1 | 0 | -1 | 0 | 3 | -1
C/C(=N\NC(N)=O)c1ccc(-n2ccnc2)cc1 | 1 | -1 | 0 | 1 | -1
CC(C)[C@H]1/C(=C/C2CC2)N2C(=O)C[C@H](c3ccccc3)N=C2N1C | x | -1 | x | -1 | 0
O=C(O)c1ccc(/C=N\Nc2ccccn2)cc1 | 3 | 0 | 1 | 8 | 6.5*
CC1CCC2(CC1)NC(=O)N(CC(=O)Nc1ccc(N3CCCCC3)cc1)C2=O (centres undefined) | 1 | -1 | 0 | 1 | 3
CC1=CC(C)C(=O)N(CCN2CCOCC2)C(C)=C1 (centres undefined) | 0 | -1 | 0 | 4 | 1
COc1ccc(/C=N/NC(=O)c2ccoc2C)cc1OC | 1 | 0 | 0 | 2 | 1
O=C(N/N=C/c1cccc(OC(=O)N2CCOCC2)c1)c1cccs1 | 1 | -1 | 1 | 11* | 4
c1cnc2c(C3NCCc4c3[nH]c3ccccc43)cccc2c1 (centres undefined) | 5.0* | x | x | x | x
O=C(Nc1ccc(Br)cc1)c1ccc2c(c1)OCO2 | 2 | 0 | 3 | 13* | 6.5*
O=C(Nc1ccccn1)c1ccc(S(=O)(=O)N2CCCCCC2)cc1 | 1 | 0 | 4.3* | 8 | 0
N/C(Cc1cccc2ccccc12)=N\OC(=O)c1ccccc1F | 0 | 0 | -2 | 4 | 2
